We go through 13 compounds from PubChem BioAssay (NCI).

The structures appear in SMILES notation. About 83,000 compounds went through this panel and 20% of them were active in at least one assay; those are over-represented in the sample as a whole.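 The endpoint reported here, percent growth, reads 100 for growth as untreated, 0 for no net growth and -100 for all cells dead.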 The source made the active and inactive calls. How the source made its calls: active means growth percent below 10; inactive means the rest.

This assay has as its system SF-295 CNS. Kind of assay: NCI-60 one-dose screen, 48 h (100 = growth as untreated, 0 = no growth, -100 = all killed). The following applies: 10 µM unless noted.
Regarding `C=C(C)[C@@H]1CC[C@]2(C(=O)NCCNCCN)CC[C@]3(C)[C@H](CC[C@@H]4[C@@]5(C)C/C(=C/c6ccncc6)C(=O)C(C)(C)[C@@H]5CC[C@]43C)[C@@H]12`, the growth is 100% (inactive).

As to `CS(=O)(=O)C1=CN(CCO)C(=O)N2CCCN=C12`, the growth was 105% (inactive).

Turning to `Cc1ccc(Sc2nnc(/N=C3\C(=O)Nc4ccccc43)s2)cc1`, the growth is 105% (inactive).

With `CCOc1nc(-c2ccccc2)cc2c(O)c(C(=O)NN)[nH]c(=O)c12`, the growth is 107% (inactive).

Regarding `O=C1Nc2ccc(Br)cc2/C1=N/c1n[nH]c(=S)s1`, the growth is 101% (inactive).

For `CCCCCCCCCCCCCCCC(N)c1ccccc1` (stereo not drawn), the growth was -49.5% (active).

As for `CCc1n(Cc2ccc3ccccc3c2)cc[n+]1Cc1ccc2ccccc2c1`, the growth is 6.3% (active).

For the compound `Cc1ccc(-c2nc(N3CCNCC3)c3oc(-c4ccccc4)nc3n2)cc1`, the growth is -23.2% (active).

Regarding `O=C(OCc1ccc2cccc(O)c2n1)N1CCN(C(=O)c2cc3cc(F)ccc3[nH]2)CC1`, the growth was 54.7% (inactive).

`CN1CCN(Cc2ccc(NC(=O)c3cncc(C#Cc4cnc(N)c5ccccc45)c3)cc2C(F)(F)F)CC1`: the growth is -87.4% (active).

As for `CO/N=C(/C)c1ccc(NC(=O)CSc2nnc(-c3ccncc3)n2-c2ccccc2)cc1`, the growth is 33% (inactive).

Consider `CC(=O)OC[C@]12CCC(C)(C)C[C@H]1[C@@]1(O)[C@H](O)C[C@@H]3[C@@]4(C)CCCNC(C)(C)[C@@H]4CC[C@@]3(C)[C@]1(C)CC2`, for which the growth is 102% (inactive).

Consider `COc1cc(-n2cc(-c3cc(O)c(C/C=C(\C)CCC=C(C)C)c(O)c3)nn2)cc2c1O[C@]1(C)CC[C@@H](O)C(C)(C)[C@H]1C2`, for which the growth was -53% (active).
